Assay outcomes from PubChem.
Rows were chosen to be rich in hits. Some 7.9% of all compounds tested hit in one or more screens of this group.
FMDV antiviral – antivirals against foot and mouth disease virus; actives 1.2% (n = 410,000); FMDV antiviral cell-based qHTS; Potency, µM (series often up to 57.9 µM), without a hit: at the top dose activity change, negative = inhibition, hits mostly inhibitors; calls by dose curve; tested in HEK293T cells; note: read-out not given here; potency is the fitted concentration of half-maximal effect; nearly all actives have a fitted effect of over 45% in size
HCMV inh – human cytomegalovirus inhibition; HFF cells, HCMV-luciferase reporter, 72 h; active compounds read low; activity change, negative = inhibition, % at 57.5 µM; actives 4.5% (n = 410,000); AID 1259415; in the data active = activity change below about -60%; inconclusive = no clear call, values can overlap the other calls; inactive = above about -39%
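Cell-based, HFFs, 1000 cells/well, 16 h 37C; cpds in DMSO + HCMV-luc, MOI 1 PFU/cell; 72 h 37C; OneGlo luminescence after 5 min RT; norm. to buffer vs Salinomycin 10uM.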
Lassa entry inh – Lassa virus entry inhibition | Lassa virus pseudotype entry inhibition, cell reporter | Potency, µM (titrated, usually from 37.9 µM), without a hit: top-dose activity change, negative = inhibition, usual class: inhibitors | actives 1.2% (n = 300,000); calls by dose curve; tested in HEK293 cells; note: potency is the fitted concentration of half-maximal effect; nearly all actives have a fitted effect of over 50% in size
HCV inh – HCV inhibition | Potency, µM (highest dose often 41.8 µM), for inactives: at the top dose activity change, negative = inhibition, actives largely listed as inhibitors | Huh7.5.1 HCVcc-Cre infection, luciferase reporter, 44 h | actives 3.4% (n = 340,000); active = well fitted inhibition curve with a large enough effect; inconclusive = small, poorly fitted or top-dose-only effect, or another doubt; inactive = no such curve, though single readings can be large or run the other way; note: potency is the fitted concentration of half-maximal effect
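Cells seeded at 1,000/well and cultured 4 h, then compounds added followed by HCVcc-Cre virus (~0.5 moi). After 44 h further culture, luciferase substrate was added, plates held 15 min at room temperature, and luminescence read for 15 sec.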
MARV entry inh – inhibitors of Marburg virus binding or cell entry; actives 1.8% (n = 300,000); Marburg virus pseudotyped entry inhibition, cell reporter; Potency, µM (highest dose often 37.8 µM), for inactives: at the top dose activity change, negative = inhibition, most hits filed as inhibitors; AID 540276; calls by dose curve; tested in HEK293 cells; note: potency is the fitted concentration of half-maximal effect
An asterisk follows results filed as active; u = inconclusive; x = not tested or not shown; [ ] = dose if it differs, or a comment. % is set by controls: 0 for no effect and ±100 for the full control effect.

SMILES	FMDV antiviral	HCMV inh	Lassa entry inh	HCV inh	MARV entry inh
COc1ccccc1C(=O)N1CCCC1(C#N)c1ccccc1 (stereo not drawn)	-4%	-11	1%	7%	u
CCOC(=O)NN=Cc1ccccc1-c1cc(OC)ccc1OC	x	x	x	x	-4%[14.2 µM]
C=CC[C@H](CC(=O)N(CCO)Cc1ccccc1)C(=O)NC[C@H](OC(=O)[C@@H](CC=C)CC(=O)OC(C)(C)C)c1ccccc1	-7%	11	x	u	x
CCOc1ccc(CCNC(c2nnc(-c3ccccc3)o2)c2ccccc2Cl)cc1OCC (stereo not drawn)	-18%	-2	-8%[46.1 µM]	x	u
CS(=O)(=O)c1cccc(C(=O)Nc2cccc(-c3nc4ccccc4[nH]3)c2)c1	11%	5	u	-18%	0%[46.1 µM]
CCOC(=O)CCNC(=O)C1=CN2CCN(Cc3c(C)noc3C)C(=O)N=C2O1	x	-4	x	x	x
CCc1cc2c(cc3c(=O)n(CCCC(=O)NCc4ccccc4Cl)nc(CC)n32)s1	6%	62	x	x	-10%[46.1 µM]
O=C(COc1cccnc1[N+](=O)[O-])Nc1cc(S(=O)(=O)N2CCCCC2)ccc1Cl	-24%	-20	x	-7%	x
Cc1ccccc1Cn1nc(C)c(NC(=O)c2noc3c2CCc2ccccc2-3)c1C	u	-24	x	u	0%
CCOC(=O)C1=NN(c2ccc(C)cc2)C2(S1)SC(C(C)=O)=C(C)N2c1ccccc1 (stereo not drawn)	-24%	-30	u	14µM*	u
CC(=O)Oc1ccc(C(=O)NCCc2ccccc2)cc1	-21%	-3	7.1µM*	4%	u
CC(=O)O/N=C/c1c(N2CCOCC2)n(C)c2ccccc12	-13%	-93*	u	u	u
NC1=NC(=Nc2ccc(Br)cc2)c2ccccc21	4%	-61*	u	u	7.1µM*
COc1cc(OC)cc(C(=O)NCCN2C(=O)S/C(=C\c3cccs3)C2=O)c1	u	-7	x	8.9µM*	x
CN(C)C(=O)c1ccc(-c2ccc3ncnc(NCc4cccs4)c3c2)cc1	-8%	x	x	x	x
COc1ncc2nc(-c3ccc(F)cc3)c(=O)n(CCC#N)c2n1	-8%	x	x	x	x
Cc1ccc2cc(CN(C(=O)c3cccc(Cl)c3)c3ccccc3)c(=O)[nH]c2c1	u	11	u	x	3%[46.1 µM]
COCCCNC(=O)CSc1c2c(nc3ccc(Cl)cc13)CCCC2	28µM*	72	u	u	u
COC(=O)[C@@H]1[C@@H](CO)[C@@H]2Cn3c(ccc(Br)c3=O)[C@@H]2N1Cc1cccc(F)c1	x	-3	x	x	x
CCC(CC)=NNC(=O)c1ccccc1OCc1ccc(F)cc1	-21%	u	u	u	0%
COc1ccc(F)c(CN2CCOc3ccc(CN4CCC(O)(c5cccnc5)CC4)cc3C2)c1	-14%	x	x	x	x
Fc1ccc(Nc2nc(N/N=C/c3ccco3)nc(N3CCCCC3)n2)cc1	16%	u	x	11µM*	x
COc1ccc2c(c1OC)C(=O)OC2C/C(=N\NC(N)=O)c1ccccc1 (stereo not drawn)	44%	-70*	15%[46.1 µM]	16%	5%[46.1 µM]
O=C1NC(=Nc2ccc(Cl)cc2)/C(=C/c2ccco2)S1	48%	-80*	0%	u	u
C#Cc1ccc(-n2nc3ccccc3c2OC)cc1	x	25	x	x	x
SMILES	FMDV antiviral	HCMV inh	Lassa entry inh	HCV inh	MARV entry inh
Cc1ccc(/C=C2\SC(=S)N(CCCC(=O)Nc3ccccc3C(=O)O)C2=O)cc1	u	u	x	1%	x
COC(=O)C1(O)CC(c2ccccc2)C(C(=O)c2ccccc2)N1c1ccc(F)cc1 (stereo not drawn)	x	-30	x	x	x
S=c1[nH]nc(C2CCCCC2)n1/N=C/c1ccncc1	-14%	-88*	1%	8%	0%[46.1 µM]
CN(C)C(=O)Oc1ccc(-c2cn3cc(C(F)(F)F)ccc3n2)cc1	12%	-28	13%	3%	-18%
C[C@H](N)CCP(=O)(O)O	-25%	x	x	x	x
COc1ccc(N2CCN(C(=O)CN3CCSc4ccccc43)CC2)cc1	u	-9	5%[46.1 µM]	x	x
CCCCOCCCNc1ncnc2c1[nH]c1ccccc12	11µM*	u	u	8.9µM*	5.2µM*
CCN(c1ccc(OC)cc1)S(=O)(=O)c1cc(-c2cc(C)no2)ccc1OC	-21%	0	x	u	x
Cc1sc2ncnc(N3CCC(C(=O)Nc4ccc(Cl)c(Cl)c4)CC3)c2c1C	u	0	x	u	x
COc1ccc(NC(=O)C(Cc2ccccc2)NS(=O)(=O)c2ccc3c(c2)CCC(=O)N3)c(OC)c1 (stereo not drawn)	-9%	-102*	u	x	-1%[46.1 µM]
Cc1cccc(Cn2c(SCc3ccc(C(=O)NC4CCCCC4)cc3)nc3cccnc32)c1	u	-83*	u	x	x
Nc1ccc(Oc2cccc(Oc3ccc(N)cc3)c2)cc1	10µM*	-76*	u	-11%	u
CC1=C(N2CC2)C(=O)C(CO)=C(N2CC2)C1=O	0%	-97*	0.11µM*	u	u
CC(=O)c1cccc(NC(=O)C(OC(=O)c2ccccc2NS(=O)(=O)c2cccs2)c2ccccc2)c1 (stereo not drawn)	40%	-75*	u	1%	u
CCC(CC)c1nnc(NC(=O)c2cc([N+](=O)[O-])ccc2N2CCCCC2)s1	19%	-34	u	7.1µM*	u
CCOC(=O)c1c(C)[nH]c(C(=O)OCc2ccc(F)cc2)c1C	20%	45	u	u	u
CC/C(=N\Nc1ccccc1)c1c(O)n(-c2ccccc2)c(=O)[nH]c1=O	-30%	17	10µM*	-10%	-19%
Cc1ccc(-c2nnc(/C=C/c3ccccc3)o2)cc1	38%	2	u	8%	u
COC(=O)c1sc(NC(=O)c2cc3c(s2)CCCC3)nc1C	27%	-15	-22%	u	11%
COc1cc(CN2CCN(c3cccc(Cl)c3)CC2)cc(OC)c1OC	-24%	29	-29%	-5%	-19%
OC(CNCc1ccc(Cl)cc1)(c1ccccc1)c1ccc(F)cc1 (stereo not drawn)	-2%	5	-18%	-24%	u
Cc1ccc(NS(=O)(=O)c2ccc(Br)s2)nc1	36%	u	-8%	3.5µM*	-1%[46.1 µM]
COc1cc(/C=C2\CC(C(C)(C)C)C/C(=C\c3cc(OC)c(OC)c(OC)c3)C2=O)cc(OC)c1OC (stereo not drawn)	14µM*	-98*	x	2.5µM*	x
Cc1cccc(C)c1-n1nnnc1C(C1CC1)N1C(=O)C(=O)c2ccccc21 (stereo not drawn)	x	-4	x	x	x
COc1cccc([C@H]2Oc3ccc(OC)cc3/C(=N\OCC[C@@H]3C=C[C@H](OC(C)=O)[C@@H](COC(C)=O)O3)[C@@H]2O)c1	x	x	x	x	-24%[14.2 µM]
Cc1csc(NC(=O)c2ccc(S(=O)(=O)N3CCCC3)cc2)n1	16%	-1	x	-1%	x
